# Data reported in PubChem BioAssay (NCATS).
# Where “and” joins values, the source holds several entries; their conditions need not be identical. Equal entries are not always repeated. Results filed as inconclusive are left out. Unmarked numbers belong to inactive results. Calls of active or inactive are those of the source. Calls come from the whole dose curve; as a rule, active = well fitted curve in the direction sought with a large enough effect; inconclusive = small, poorly fitted or top-dose-only effect, or another doubt; inactive = no such curve, though single readings can be large; an effect the other way counts as inactive or inconclusive.
# Assays:
# [1] = Quantitative highthroughput screen to assess conditional lethalithy of NOMO1 cells grown in RPMI1640 with dialyzed fetal bovine serum (RPMI+ds) (AID 1963877); note: nearly all actives have a fitted effect of over 30% in size;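 for viability: series mostly up to about 46 µM; 100% = DMSO control wells and 0% = empty wells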
# Procedure, shortened: (§1)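 Each medium arm—HPLM with 10% dialyzed FBS, or RPMI1640 with 5 mM glucose and 10% untreated or dialyzed FBS—was screened against an 11-point, 3-fold compound titration for 48 h at 37 °C, with CellTiter-Glo luminescence as endpoint.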
# [2] = Quantitative highthroughput screen to assess conditional lethalithy of NOMO1 cells grown in Human Plasma-Like Medium with dialyzed fetal bovine serum (HPLM+ds) (AID 1963878); note: nearly all actives have a fitted effect of over 35% in size;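 for viability: 100% = DMSO wells and 0% = empty wells on each plate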
# Procedure, shortened: as §1
# [3] = Quantitative highthroughput screen to assess conditional lethalithy of P12 Ichikawa cells grown in Human Plasma-Like Medium with dialyzed fetal bovine serum (HPLM+ds) (AID 1963879); conditions: Potency: viability; note: nearly all actives have a fitted effect of over 35% in size; for viability: series mostly up to about 46 µM
# Procedure, shortened: as §1
# [4] = Quantitative highthroughput screen to assess conditional lethalithy of SEM cells grown in RPMI1640 with unreated serum (RPMI+s) (AID 1963883); note: nearly all actives have a fitted effect of over 35% in size;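 for viability: 100% = DMSO wells and 0% = empty wells without cells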
# Procedure, shortened: as §1
# [5] = Quantitative highthroughput screen to assess conditional lethalithy of SEM cells grown in Human Plasma-Like Medium with dialyzed fetal bovine serum (HPLM+ds) (AID 1963882); note: nearly all actives have a fitted effect of over 35% in size; for viability: series mostly up to about 46 µM
# Procedure, shortened: as §1
# [6] = Quantitative highthroughput screen to assess conditional lethalithy of SEM cells grown in RPMI1640 with dialyzed fetal bovine serum (RPMI+ds) (AID 1963884); note: nearly all actives have a fitted effect of over 35% in size;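 for viability: series mostly up to about 46 µM; 100% = DMSO control wells and 0% = empty wells without cells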
# Procedure, shortened: as §1
# [7] = Quantitative highthroughput screen to assess conditional lethalithy of P12 Ichikawa cells grown in RPMI1640 with untreated serum (RPMI+s) (AID 1963881); conditions: Potency: viability; note: nearly all actives have a fitted effect of over 35% in size;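 for viability: series mostly up to about 46 µM; 100% = DMSO wells and 0% = empty wells without cells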
# Procedure, shortened: as §1
# [8] = Cellular viability qHTS for adrenocortical cancer (ACC) cell line SW-13 (AID 1963989); conditions: SW-13 ACC cells viability, CellTiter-Glo, 48 h; activity (max response): stronger effect = lower value; note: nearly all actives have a fitted effect of over 65% in size;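 for activity (max response): cells grown in serum-free medium with ITS supplement; % is set by controls: 0 for no effect and ±100 for the full control effect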
# Procedure, shortened: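 Viability was read as CellTiter-Glo luminescence after 48 h compound treatment (up to 46 uM final) of SW-13 cells grown serum-free; titration curves were fit with a four-parameter logistic model to give IC50 and efficacy.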
# [9] = Cellular viability qHTS for adrenocortical cancer (ACC) cell line NCI-H295R (AID 1963990); note: nearly all actives have a fitted effect of over 60% in size
# Procedure, shortened: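 CellTiter-Glo ATP luminescence, read 48 h after compound addition, measured viability of NCI-H295R adrenocortical cells grown serum-free with ITS. Final concentrations spanned up to 46 uM. Data normalized to DMSO and doxorubicin, fitted for IC50 and maximal response.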
# [10] = Quantitative highthroughput screen to assess conditional lethalithy of P12 Ichikawa cells grown in RPMI1640 with dialyzed fetal bovine serum (RPMI+ds) (AID 1963880); conditions: Potency: P12-Ichikawa viability; note: nearly all actives have a fitted effect of over 35% in size;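 for viability: 100% = DMSO wells and 0% = empty wells on each plate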
# Procedure, shortened: as §1
# Potency is the fitted concentration of half-maximal effect.
smiles,measurement,setting,value
O=C1Nc2ccc(Cl)cc2C(C#CC2CC2)(C(F)(F)F)O1 (stereo not drawn),Potency,[1],inactive
same,Potency,[2],inactive
same,Potency,[3],inactive
same,Potency,[4],inactive
C[C@H](NCc1ccc(OCc2cccc(F)c2)cc1)C(N)=O,Potency,[2],20.9 µM (active)
same,Potency,[3],23.5 µM (active)
same,Potency,[5],0.469 µM (active)
same,Potency,[4],0.662 µM (active)
same,Potency,[6],0.332 µM (active)
CC1(C)CCC(C)(C)c2cc(NC(=O)c3ccc(C(=O)O)cc3)ccc21,Potency,[1],inactive
same,Potency,[7],inactive
same,Potency,[5],inactive
same,Potency,[4],inactive
same,activity (max response),[8],-9.24%
same,Potency,[9],inactive
Nc1nc2ccc(OC(F)(F)F)cc2s1,Potency,[1],inactive
same,Potency,[5],inactive
same,Potency,[9],20 µM (active)
O=C(O)C[C@H](O)C[C@H](O)C=Cc1c(C2CC2)nc2ccccc2c1-c1ccc(F)cc1,Potency,[2],20.9 µM (active)
same,Potency,[10],4.18 µM (active)
same,Potency,[4],11.8 µM (active)
CNC(=O)c1ccc(N2C(=S)N(c3cnc(C#N)c(C(F)(F)F)c3)C(=O)C23CCC3)cc1F,Potency,[1],2.35 µM (active)
same,Potency,[10],inactive
same,Potency,[7],inactive
same,Potency,[5],inactive
same,Potency,[4],inactive
same,Potency,[6],inactive
same,activity (max response),[8],4.43%
COc1ccc(C2=N[C@H](c3ccc(Cl)cc3)[C@H](c3ccc(Cl)cc3)N2C(=O)N2CCNC(=O)C2)c(OC(C)C)c1,Potency,[2],10.5 µM (active)
same,Potency,[3],10.5 µM (active)
same,Potency,[5],0.235 µM (active)
same,Potency,[4],0.418 µM (active)
same,Potency,[6],0.187 µM (active)
same,Potency,[8],31.6 µM (active)
CC(C)N(C[C@H]1O[C@@H](n2cnc3c(N)ncnc32)[C@H](O)[C@@H]1O)C1CC(CCc2nc3ccc(C(C)(C)C)cc3[nH]2)C1 (stereo partly drawn),Potency,[2],5.88 µM (active)
same,Potency,[3],1.05 µM (active)
same,Potency,[10],3.71 µM (active)
same,Potency,[4],1.05 µM (active)
same,Potency,[6],11.7 µM (active)
same,activity (max response),[8],7.65%
same,Potency,[9],inactive
Clc1ccc2ncc(-c3cccc(NC4CNC4)n3)n2c1,Potency,[2],20.9 µM (active)
same,Potency,[7],23.5 µM (active)
same,activity (max response),[8],12.3%
same,Potency,[9],inactive
CC(=O)Nc1sc2c(c1-c1nc3ccccc3s1)CNC2,Potency,[2],inactive
same,Potency,[3],inactive
same,Potency,[7],16.6 µM (active)
same,Potency,[5],18.7 µM (active)
COc1cc(O)c2c(c1)C(=O)c1cc(C)cc(O)c1C2=O,Potency,[2],9.11 µM (active)
same,Potency,[5],6.45 µM (active)
same,Potency,[4],4.07 µM (active)
same,Potency,[6],5.12 µM (active)
COCCCCC(=NOCCN)c1ccc(C(F)(F)F)cc1,Potency,[2],18.7 µM (active)
same,Potency,[3],inactive
CCC[C@H](NC(=O)C(C#N)=Cc1cccc(Br)n1)c1ccccc1,Potency,[2],20.9 µM (active)
same,Potency,[10],26.4 µM (active)
COc1cc2c(Nc3ccc(Cl)c(Cl)c3F)ncnc2cc1OCC1C[C@@H]2CN(C)C[C@H]2C1,Potency,[2],4.18 µM (active)
same,Potency,[3],11.8 µM (active)
same,Potency,[10],16.6 µM (active)
same,Potency,[7],13.2 µM (active)
same,Potency,[5],10.5 µM (active)
same,Potency,[4],2.64 µM (active)
same,Potency,[6],11.8 µM (active)
C=CCc1ccc(O)c(-c2ccc(O)c(CC=C)c2)c1,Potency,[3],0.132 µM (active)
same,Potency,[10],0.526 µM (active)
same,Potency,[7],1.05 µM (active)
Clc1ccc(COC(Cn2ccnc2)c2ccc(Cl)cc2Cl)cc1 (stereo not drawn),Potency,[2],inactive
same,Potency,[3],inactive
same,Potency,[10],5.9 µM (active)
same,Potency,[5],inactive
same,Potency,[6],inactive
CC(C)N(CCCNC(=O)Nc1ccc(C(C)(C)C)cc1)C[C@H]1O[C@@H](n2cc(Br)c3c(N)ncnc32)[C@H](O)[C@H]1O,Potency,[2],20.9 µM (active)
same,Potency,[4],20.9 µM (active)
N#Cc1ccc(COC[C@H]2O[C@@H](n3c(NCc4ccc(Cl)c(Cl)c4)nc4c(N)ncnc43)[C@@H](O)[C@@H]2O)cc1,Potency,[2],7.43 µM (active)
same,Potency,[3],inactive
same,Potency,[5],inactive
Cc1cnn(C)c1C(=O)Nc1cc(Nc2ccc3c(C=Cc4ccccn4)n[nH]c3c2)ccc1F,Potency,[2],16.6 µM (active)
same,Potency,[3],20.9 µM (active)
same,Potency,[5],2.96 µM (active)
same,Potency,[4],3.72 µM (active)
Cc1cc(OCCCS(C)(=O)=O)cc(C)c1-c1cccc(COc2ccc3c(c2)OC[C@H]3CC(=O)O)c1,Potency,[2],inactive
same,Potency,[5],inactive
CC(C)NC[C@@H](C(=O)N1CCN(c2ncnc3c2[C@H](C)C[C@H]3O)CC1)c1ccc(Cl)cc1,Potency,[2],14.8 µM (active)
same,Potency,[5],0.296 µM (active)
same,Potency,[4],0.296 µM (active)
same,Potency,[6],0.296 µM (active)
Oc1cc(O)cc(C=Cc2ccc(O)c(O)c2)c1,Potency,[1],inactive
same,Potency,[4],18.7 µM (active)
CC[C@H]1OC(=O)[C@H](C)[C@@H](O[C@H]2C[C@@](C)(OC)[C@@H](O)[C@H](C)O2)[C@H](C)[C@@H](O[C@@H]2O[C@@H](C)C[C@H](N(C)C)[C@@H]2O)[C@](C)(O)C[C@@H](C)C(=O)[C@H](C)[C@@H](O)[C@]1(C)O,Potency,[2],9.35 µM (active)
same,Potency,[3],16.6 µM (active)
same,Potency,[4],10.5 µM (active)
Cc1ccc(NC(=O)Nc2cc(C(F)(F)F)ccc2F)cc1Nc1ccc2c(c1)NC(=O)C2=Cc1ccc[nH]1,Potency,[1],20.9 µM (active)
same,Potency,[5],18.7 µM (active)
same,Potency,[4],18.7 µM (active)
same,Potency,[6],16.6 µM (active)
C=CC[C@@H]1C=C(C)C[C@H](C)C[C@H](OC)[C@H]2O[C@@](O)(C(=O)C(=O)N3CCCC[C@H]3C(=O)O[C@H](C(C)=C[C@@H]3CC[C@H](O)[C@H](OC)C3)[C@@H](C)[C@@H](O)CC1=O)[C@@H](C)C[C@@H]2OC,Potency,[2],4.18 µM (active)
same,Potency,[10],6.62 µM (active)
same,Potency,[7],6.62 µM (active)
same,Potency,[5],3.32 µM (active)
CCOC(=O)N[C@@H]1CC[C@@H]2[C@@H](C1)C[C@H]1C(=O)O[C@H](C)[C@H]1[C@@H]2C=Cc1ccc(-c2cccc(F)c2)cn1,Potency,[3],inactive
Clc1ccc(C(Cn2ccnc2)OCc2ccc(Sc3ccccc3)cc2)c(Cl)c1 (stereo not drawn),Potency,[2],inactive
same,Potency,[5],inactive
same,Potency,[6],inactive
same,Potency,[8],31.6 µM (active)
C[C@@H]1C[C@H]2[C@@H]3CCC4=CC(=O)C=C[C@]4(C)[C@@]3(F)[C@@H](O)C[C@]2(C)[C@@]1(O)C(=O)CO,Potency,[1],inactive
same,activity (max response),[8],6.21% and 9.17%
same,Potency,[9],inactive
